Records with an inconclusive call do not appear. Entries that show only a call come without a potency. A number with no mark means an inactive call. Calls of active or inactive are those of the source. The call rests on the fitted dose curve; in most records, active means well fitted inhibition curve with a large enough effect; inconclusive means small, poorly fitted or top-dose-only effect; inactive means no such curve, though single readings can be large or run the other way. Numbered stars: 1 amine (or outer) side, 2 acyl side, 3 side chain; on linkers, the order of the positions; unused ones are H or OH. Square brackets hold non-standard residues; d marks the D form. Peptide text beside a SMILES is read from it. ξ: configuration not given here. Ala(indol-2-yl) = N[C@@H](Cc1cc2ccccc2[nH]1)C(=O)O; X5 = O=C([C@@H](CC(O)CCl)O[*:1])[*:2]; aIle = CC[C@@H](C)[C@H](N)C(=O)O; ξLac(3-iPr) = CC(C)CC(O)C(=O)O; NMeV = CN[CH](C(=O)O)C(C)C; NMeA = CN[CH](C)C(=O)O; Aib = CC(C)(N)C(=O)O; βAla = NCCC(=O)O
Molecular target: Retinaldehyde dehydrogenase 3 (Homo sapiens) (UniProt P47895)
Experiment: qHTS for Inhibitors of the Aldehyde Dehydrogenase Family (ALDH1A3) Primary screen (AID 2061315)
Details: ALDH inhibition qHTS; series mostly up to 56 µM

| Compound | Potency | activity change, negative = inhibition |
| --- | --- | --- |
| C/C=C(\C)C(=O)OC1CC2C(C)(C)OC(=O)CC(OC(C)=O)C2(C)C2CC(OC(=O)C(C)C)C3(C)C(c4ccoc4)CC4OC43C12C (centres undefined) | inactive |  |
| CCC(C)(OC(C)=O)C(=O)O[C@H]1[C@H](OC(C)=O)C[C@@H]2[C@@](C)([C@@H]3C[C@H]4C=CO[C@H]4O3)[C@H](C)C[C@H](OC(C)=O)[C@@]2(COC(C)=O)[C@@]12CO2 (some centres undefined) | inactive |  |
| C[C@@H]1CCC2[C@@H](C)C(=O)OC3O[C@@]4(C)CCC1[C@]32OO4 (some centres undefined) | inactive |  |
| CC1=CC2OC3CC(O)[C@](C)([C@@]2(C)C(O)C1=O)[C@]31CO1 (some centres undefined) | inactive |  |
| CC(=O)OC1CC(O)C(C)(C)C2CC(OC(C)=O)C3(C)C(CCC4(C)C(c5ccoc5)C(=O)C5OC543)C12C (centres undefined) | inactive |  |
| COc1c(C(C)C)cc2c(c1O)[C@@]1(C(=O)O)CCCC(C)(C)C1CC2 (some centres undefined) | inactive |  |
| CC(C)(NC(=O)[C@@H](N)Cc1ccc(O)cc1)C(=O)N[C@@H](Cc1cc2ccccc2[nH]1)C(=O)N[C@@H](Cc1ccccc1)C(=O)O (H-Y[Aib][Ala(indol-2-yl)]F-OH) |  | -10.2% [at 11.2 µM] |
| N#CC(O[C@@H]1O[C@H](CO)[C@@H](O)[C@H](O)[C@H]1O)c1ccccc1 (some centres undefined) | inactive |  |
| CCCN(CCC)CCc1ccc(OC)c(OCCc2ccccc2)c1 | inactive |  |
| CCN1C[C@]2(COC)CC[C@H](O)[C@@]34C5C[C@@H]6[C@@H](OC)C[C@@](OC(C)=O)(C5[C@@H]6OC(C)=O)[C@H]([C@H](OC)C23)[C@@H]14 (some centres undefined) | inactive |  |
| C[C@]12CC[C@H](O[C@@H]3O[C@H](CO)[C@@H](O)[C@H](O)[C@H]3O)CC1=CC[C@@H]1C2CC[C@]2(C)[C@@H](C3=CC(=O)OC3)CC[C@]12O (some centres undefined) | inactive |  |
| O=C(O)c1ccnc2cc(C(OCCN3CCCCC3)c3ccccc3Cl)[nH]c12 (centres undefined) | inactive |  |
| C[C@]12CC[C@H](O)C[C@H]1CC[C@@H]1[C@@H]2[C@H](O)C(=O)[C@]2(C)[C@@H](c3ccc(=O)oc3)CC[C@]12O | inactive |  |
| CC[C@@H](C)[C@@H]1NC(=O)[C@@H]2CCCN2C(=O)[C@@H](CC(O)CCl)OC(=O)CCNC(=O)[C@H](C)N(C)C(=O)[C@H](C(C)C)N(C)C1=O (some centres undefined) (cyclo([NMeA][βAla][X5]P[aIle][NMeV])) | inactive |  |
| C[C@]12CC[C@H](O[C@@H]3O[C@H](CO)[C@@H](O)[C@H](O)[C@H]3O)CC1CC[C@@H]1C2CC[C@]2(C)[C@@H](C3=CC(=O)OC3)CC[C@]12O (some centres undefined) | inactive |  |
| CC1=CC2/C=C(\C)CCC(O)C(O)/C=C/C(=O)C23C(=O)NC(CC(C)C)C3C1C (centres undefined) | inactive |  |
| CC[C@@]1(O)C(=O)OCc2c1cc1n(c2=O)Cc2cc3c(OC)cccc3nc2-1 | inactive |  |
| C[C@]12CC[C@H](O)CC1=CC[C@@H]1C2CC[C@]2(C)[C@@H](C3=CC(=O)OC3)CC[C@]12O (some centres undefined) | inactive |  |
| CCC(C)(C#N)O[C@@H]1O[C@H](CO)[C@@H](O)[C@H](O)[C@H]1O (some centres undefined) | inactive |  |
| CC(C)(C)NC[C@H](O)c1ccc(O)cc1Cl | inactive |  |

| Compound | Potency | activity change, negative = inhibition |
| --- | --- | --- |
| C[C@@]12C[C@@H](c3ccoc3)OC(=O)C1CC[C@]1(C)[C@H]2[C@H]2C=C[C@]1(O)C(=O)O2 (some centres undefined) | inactive |  |
| COC1C(O)C(C)OC(OC2C(CO)O[C@@H](O[C@@H]3CC4CCC5C(CC[C@]6(C)[C@@H](C7=CC(=O)OC7)CC[C@]56O)[C@@]4(C)[C@H](O)C3)C(O)C2O)C1O (some centres undefined) | inactive |  |
| Cc1ccccc1C1=CCN(C)CC1 | inactive |  |
| CN1CCC2=C(C1)c1ccccc1Cc1ccccc12 | inactive |  |
| C[C@H]1O[C@@H](n2cnc3c(N)ncnc32)C[C@@H]1O | inactive |  |
| Oc1ccc2c3c1O[C@H]1[C@H](N(CCCl)CCCl)CC[C@@]4(O)[C@@H](C2)N(CC2CC2)CC[C@]314 |  | -18.8% [at 11.2 µM] |
| COC[C@]12CN(C)C3C4[C@H](OC)[C@H]1C3(C(OC)C[C@H]2O)[C@H]1C[C@@]2(O)[C@H](OC(=O)c3ccccc3)[C@@H]1[C@]4(O)[C@@H](O)[C@@H]2OC (some centres undefined) | inactive |  |
| CC(=O)O[C@H]1CN2CCC1CC2 | inactive |  |
| CN1C[C@@H]2CN(c3ccc(-c4ccccc4)nn3)C[C@@H]2C1 | inactive |  |
| CCC1=CC2CN3CCc4c([nH]c5ccccc45)[C@@](C(=O)OC)(C2)[C@@H]13 | inactive |  |
| CCN1C[C@]2(COC)[C@H](O)C[C@H](OC)[C@]34[C@@H]5C[C@]6(O)[C@H](OC(=O)c7ccccc7)[C@@H]5[C@@](O)([C@H]([C@H](OC)[C@H]23)[C@@H]14)[C@@H](O)[C@@H]6OC | inactive |  |
| C/C=C(\C)C(O)C(C)/C=C(C)/C=C/C/C(C)=C/Cc1nc(OC)c(OC)c(O[C@@H]2O[C@@H](C)[C@H](O)[C@@H](O)[C@H]2O)c1C (some centres undefined) | inactive |  |
| C=C1[C@@H]2CC[C@@]3(C)[C@H](c4ccoc4)OC(=O)C[C@]13O[C@H]1CC(=O)C(C)(C)[C@H](C(OC(C)=O)C(=O)OC)[C@]12C (some centres undefined) | inactive |  |
| CCC(C)C1NC(=O)C2CCCN2C(=O)C(CC(C)C)OC(=O)CCNC(=O)C(C)N(C)C(=O)C(C(C)C)N(C)C1=O (centres undefined) (cyclo([ξLac(3-iPr)]PI[NMeV][NMeA][βAla]); configuration not given here) | inactive |  |
| COC1=CC(=O)O[C@@H](CCc2ccccc2)C1 | inactive |  |
| CC[C@H]1C[C@@H]2CC[C@@H](O2)[C@@H](C)C(=O)O[C@H](CC)C[C@H]2CC[C@H](O2)[C@H](C)C(=O)O[C@@H](C)C[C@@H]2CC[C@@H](O2)[C@@H](C)C(=O)O[C@H](CC)C[C@H]2CC[C@H](O2)[C@H](C)C(=O)O1 | inactive |  |
| CC[C@H]1CN2CC[C@H]1C[C@H]2[C@H](O)c1ccnc2ccc(OC)cc12 | inactive |  |
| C[C@H]1CCC[C@H](O)CCC/C=C/c2cc(O)cc(O)c2C(=O)O1 | inactive |  |
| C=C[C@H]1[C@H](O[C@@H]2O[C@H](CO)[C@@H](O)[C@H](O)[C@H]2O)OC=C2C(=O)OCC[C@H]21 | inactive |  |
